Data taken from PubChem BioAssay AID1422 (Emory University Molecular Libraries Screening Center, 2008).
Values joined by “and” are separate entries in the source; they are usually repeats but may differ in a detail not shown here. Equal values may be shown once. Screen size: about 260,000 compounds; about 1,300 (0.5%) were called active. The sample holds actives, similar compounds and a random draw of the others, so the mix is not that of the screen.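 How the source made its calls: active means percent inhibition above 40 after rounding to a whole number; inactive means the rest.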 Some structures have more than one record in an assay (separate samples or runs), and their calls can disagree.

Target: Prostaglandin E2 receptor EP2 subtype (Homo sapiens) (UniProt P43116)
Sequence (P43116 whole entry, looked up): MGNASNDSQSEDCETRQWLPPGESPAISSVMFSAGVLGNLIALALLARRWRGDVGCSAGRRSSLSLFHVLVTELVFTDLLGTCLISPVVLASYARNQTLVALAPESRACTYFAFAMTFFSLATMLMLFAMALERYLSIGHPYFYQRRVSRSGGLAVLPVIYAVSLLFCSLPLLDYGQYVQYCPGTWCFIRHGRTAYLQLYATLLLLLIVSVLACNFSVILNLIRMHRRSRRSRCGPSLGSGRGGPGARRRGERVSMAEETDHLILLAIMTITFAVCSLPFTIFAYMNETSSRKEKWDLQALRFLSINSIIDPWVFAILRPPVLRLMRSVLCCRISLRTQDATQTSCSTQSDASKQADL
Assay: blockers of PGE2-driven EP2 cAMP signalling – TR-FRET cAMP, C6 glioma cells, primary screen (AID 1422);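 further: rat C6 glioma host cells with rolipram phosphodiesterase inhibitor present; the protocol text gives 20 µM as final concentration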
Settings: C6 glioma cells expressing human EP2, cAMP TR-FRET; at 25 µM; stronger effect = higher value; cells stimulated with saturating PGE2

Row | SMILES | inhibition
1 | COc1ccc(CNC(=O)CCSc2nc(-c3ccco3)cc(C(F)(F)F)n2)cc1 | 9.17% (inactive)
2 | COc1ccc(CNc2sc3c(c2C(=O)Nc2ccccc2OC)CCC3)cc1 | 8.59% (inactive)
3 | CC(=O)C(C)n1c(CN2CCC(C)CC2)nc2c1c(=O)n(C)c(=O)n2C (stereo unspecified) | 7.13% (inactive)
4 | O=c1cc(CSc2nnc(Cn3nnc4ccccc43)o2)c2ccccc2[nH]1 | 7.33% (inactive)
5 | O=C(Nc1ccccc1)c1nnsc1S(=O)(=O)c1ccc(Cl)cc1 | 114% (active)
6 | NC1(C(=O)OCc2ccccc2)CCCC1 | 42.6% (active)
7 | CC(C)(C)C1=NN(CC(=O)NCc2ccncc2)C(=O)c2cc3ccccc3n2C1 | 4.49% (inactive)
8 | Cc1cc(C)c2[nH]c(C)c(CN(C)Cc3ccccc3)c(=O)c2c1 | 12% (inactive)
9 | CCc1cccc2cc3c(N)c(C(=O)Nc4cc(OC)ccc4OC)sc3nc12 | 5.34% (inactive)
10 | C=CCn1c(NC)nc2c1c(=O)n(C)c(=O)n2C | 7.03% (inactive)
11 | COc1ccc(C(c2nnnn2C(C)(C)C)N2CCN(c3ccc(OC)cc3)CC2)cc1 (stereo unspecified) | 10.7% (inactive)
12 | CCOc1ccccc1NC(=O)CSc1nnnn1-c1ccc(F)cc1 | 10.9% (inactive)
13 | Cc1ccc(NC(=O)CSc2nnc(-c3ccncc3)n2C2CCCCC2)c(C)c1 | 15.8% (inactive)
14 | O=C(CN1C(=O)[C@@H]2CCCN2C(=O)c2ccccc21)Nc1ccc2c(c1)OCCO2 | 6.18% (inactive)
15 | Cc1ccc(-c2nc3ccccc3[nH]c2=O)cc1 | 12.3% (inactive)
16 | C=CS(=O)c1sc(Cl)c(N2CCOCC2)c1[N+](=O)[O-] (stereo unspecified) | 116% (active)
17 | CC(=O)Nc1ccc(S(=O)(=O)Nc2nc(-c3ccc(C(C)(C)C)cc3)cs2)cc1 | 4.4% (inactive)
18 | Cc1ccc2cc(CN(Cc3cccs3)Cc3nnnn3Cc3ccco3)c(=O)[nH]c2c1 | 12.8% (inactive)
19 | Cc1[nH]c2ccc(-c3nnc(SCCC#N)n3C)cc2c1C | 10.1% (inactive)
20 | O=C(Nc1cccnc1)c1ccc(Cl)c([N+](=O)[O-])c1 | 3.46% (inactive)
21 | Oc1c(Cl)cc(Cl)c(Cl)c1Cc1c(O)c(Cl)cc(Cl)c1Cl | 113% (active) and 18.5% (inactive)
22 | Cc1cc2c(cc1C)NC1=C(N2)O[C@H](c2c[nH]c3ccc(COc4ccccc4)cc23)C1=O | 56.3% (active)
23 | Cc1cc2ccccc2n1CCC(=O)O | 7.85% (inactive)

Row | SMILES | inhibition
24 | COc1nc(C)c(CC(=O)NC2(c3cccc(F)c3)CCCC2)c(OC)n1 | 13.3% (inactive)
25 | Cc1cc(C(=O)NCCc2ccc(Cl)cc2)n(-c2ccccc2)n1 | 6.8% (inactive)
26 | COc1ccc(NS(=O)(=O)c2ccc(NC(=S)NC(=O)/C=C/c3ccc(C)cc3)cc2)nn1 | 63.2% (active)
27 | Clc1ccc(Nc2nc3nonc3n3nnnc23)cc1 | 91.1% (active)
28 | COc1ccc2cc(CN(C(=O)Nc3ccc(F)cc3)C3CCCC3)c(=O)[nH]c2c1 | 8.38% (inactive)
29 | CCOc1ccc2nc(NC(=O)c3ccc(NC(C)=O)cc3)sc2c1 | 11.4% (inactive)
30 | Cc1cccc2c(C(=O)Nc3cccc(C(=O)N4CCCCC4)c3)cc(=O)[nH]c12 | 4.42% (inactive)
31 | Cc1ccc(C2C3=C(Nc4[nH]n(-c5ccccc5)c(=O)c42)c2ccccc2C3=O)cc1 (stereo unspecified) | 10.2% (inactive)
32 | O=c1oc2ccccc2cc1-c1csc(Nc2ccc(O)cc2)n1 | 4.13% (inactive)
33 | CC1CCN(C(=O)CN(C)S(=O)(=O)c2ccc(F)cc2)CC1 | 7.13% (inactive)
34 | CCOc1ccc(-n2nnnc2SCC(=O)Nc2ccc(C)c(NC(=O)CC)c2)cc1 | 10.6% (inactive)
35 | CC(C)(C)NCC[C@@H](O)c1cc(C(F)(F)F)nc2c(C(F)(F)F)cccc12 | 48.9% (active)
36 | CC1CCCCN1C(=O)CSc1nc(-c2ccccc2)cc(C(F)(F)F)n1 (stereo unspecified) | 12.9% (inactive)
37 | CS(=O)(=O)c1ccc(Cl)c(NC(=O)Nc2ccccc2)c1 | 6.72% (inactive)
38 | O=C(O)COc1nc(N2CCCCC2)nc(N2CCCCC2)n1 | 11.5% (inactive)
39 | COc1ccc(C2(NC(=O)c3noc(C)c3Cn3cccn3)CCCCC2)cc1 | 7.45% (inactive)
40 | CCCN1C(=O)/C(=C/N(C(C)=O)c2ccccc2)SC1=S | 12.5% (inactive)
41 | Cc1nc(NC(=O)CSc2nnc3c(C)cc4cc5c(cc4n23)OCCO5)sc1C | 40.1% (active)
42 | CCN1CCN(CCNC(=O)c2ccc(/C=C3/Sc4ccccc4N(Cc4cccc(C)c4)C3=O)cc2)CC1 | 15.1% (inactive)
43 | Cc1ccc2c(c1)C(O)CC1(CCN(CC(O)c3ccc(F)c(F)c3)CC1)O2 (stereo unspecified) | 8.77% (inactive)
44 | CCOc1ccc2[nH]c(=O)c(CN(Cc3ccc4c(c3)OCO4)C(=O)Nc3ccc(C)cc3)cc2c1 | 10.3% (inactive)
45 | CCN1CCN(C(=O)c2sc3ccccc3c2Cl)CC1 | 9.4% (inactive)
46 | CC(C)(C)NC(=O)Cn1nnc(-c2ccc(N)cc2)n1 | 7.5% (inactive)

Row | SMILES | inhibition
47 | O=c1[nH]c2cc3c(cc2cc1CN(Cc1cccnc1)S(=O)(=O)c1ccc(Cl)cc1)OCCO3 | 19.4% (inactive)
48 | O=[N+]([O-])c1cc(Br)c(O)c(/C=N/Nc2nc3ccccc3s2)c1 | 77% (active)
49 | COc1cccc(/C=N/Nc2cc(C)nc(-c3ccccc3O)n2)c1O | 39.9% (active)
50 | Cc1ccc(C)c2[nH]c(=O)c(C(c3nnnn3Cc3ccc(F)cc3)N3CCc4ccccc4C3)cc12 (stereo unspecified) | 6.97% (inactive)
51 | CC(Sc1nnc(-c2cccnc2)n1-c1ccccc1)C(=O)Nc1ccc(N)cc1 (stereo unspecified) | 14.6% (inactive)
52 | Cc1[nH]nc2c1C(c1ccc(OCC(=O)N3CCCC3)cc1)C(C#N)=C(N)O2 (stereo unspecified) | 10.8% (inactive)
53 | Cc1ccc2c(c1)C1CN(C)CCC1N2C(=O)c1ccccc1NS(=O)(=O)c1ccc(F)cc1C (stereo unspecified) | 8.83% (inactive)
54 | Cc1ccccc1C(=O)Nc1ccc(N2CCCCCC2)cc1 | -0.3% (inactive)
55 | O=C(c1ccncc1)c1ccc([N+](=O)[O-])cc1 | 8.78% (inactive)
56 | N#CCN1CCN(c2ncnc3sc4c(c23)CCCC4)CC1 | 12.8% (inactive)
57 | O=C(O)c1c(Br)c(Br)c(Br)c(Br)c1C1c2ccc(O)cc2Oc2cc(O)ccc21 | 46.5% (active)
58 | COc1ccc2cc(C#N)c(SCC(=O)Nc3ccccc3Br)nc2c1 | 27% (inactive)
59 | CCc1ccc2nc3sc(C(=O)OC)c(N)c3cc2c1 | 11.6% (inactive)
60 | COc1ccc2nc(Nc3nc(-c4cc5ccccc5oc4=O)cs3)sc2c1 | 6.47% (inactive)
61 | C=COCCNC(=O)Cn1nc(C)n2c(cc3occc32)c1=O | 7.9% (inactive)
62 | CC(NC(=O)C1CCN(c2nc3ccccc3n2C)CC1)c1ccccc1 (stereo unspecified) | 7.13% (inactive)
63 | CCOC(=O)CNC(=O)CSc1nnnn1-c1cc(C)ccc1C | -1.57% (inactive)
64 | CCOC(=O)N1CCN(C(=O)COc2ccc(Cl)cc2C)CC1 | 12.7% (inactive)
65 | O=C(COC(=O)c1cccs1)Nc1ccccc1Cl | 5.7% (inactive)
66 | COc1ccc2[nH]c(=O)c(CN(Cc3cccnc3)S(=O)(=O)c3ccccc3F)cc2c1 | 45.8% (active)
67 | O=c1oc2ccccc2cc1-c1csc(Nc2cccc(O)c2)n1 | 117% (active)
68 | COc1ccc2[nH]c(=O)c(CN(Cc3ccc4c(c3)OCO4)S(=O)(=O)c3ccc(F)cc3)cc2c1 | 12% (inactive)
69 | O=c1[nH]c2ccccc2n2c(-c3ccccc3)nnc12 | 82.1% (active)

Row | SMILES | inhibition
70 | CN(C)c1ncc(CN2CCC(O)(c3ccccc3F)CC2)cn1 | 5.6% (inactive)
71 | COc1ccc(C2(NC(=O)c3ccc(N4CCCCS4(=O)=O)cc3)CCCC2)cc1 | 6.96% (inactive)
72 | C/C(=N/Nc1nc(-c2ccccc2)c(CC(=O)O)s1)c1ccccc1 | 11.6% (inactive)
73 | COc1cc(NC(=O)CSc2nnc3c(n2)[nH]c2ccccc23)cc(OC)c1 | 9.57% (inactive)
74 | CCCc1[nH]nc2c1C(c1ccc(Br)s1)C(C#N)=C(N)O2 (stereo unspecified) | 51.9% (active)
75 | C/C(Cl)=C\CSc1nc(N2CCOCC2)c2c(c1C#N)CC(C)(C)OC2 | 9.2% (inactive)
76 | Cc1cccc(NC(=S)N(Cc2cc3ccc(C)c(C)c3[nH]c2=O)CC2CCCO2)c1 (stereo unspecified) | 8.93% (inactive)
77 | CCCC(c1nnnn1C1CCCCC1)N1CCN(c2ccccc2)CC1 (stereo unspecified) | 5.51% (inactive)
78 | COC(=O)c1ccc(-n2nnnc2SCC(=O)NCc2cccs2)cc1 | 10.1% (inactive)
79 | O=C1C=CC(=O)N1c1ccc(N2CCCCC2)cc1 | 106% (active)
80 | CC1CCN(c2nc3c(c(=O)[nH]2)CCN(Cc2ccc(C(F)(F)F)cc2)C3)CC1 | 6.96% (inactive)
81 | Cc1ccc(-n2c(SCC(=O)NC(C)(C)C)nnc2-c2cccnc2)cc1C | 15.1% (inactive)
82 | CCOc1cc(-c2cc(-c3ccc(OC)cc3)nc(N)c2C#N)ccc1O | 13.6% (inactive) and 5.97% (inactive)
83 | COCC(=O)Nc1cc(C)on1 | 7.17% (inactive)
84 | COc1ccc(C(c2nnnn2CC2CCCO2)N2CCN(C3CCCCC3)CC2)cc1 (stereo unspecified) | 1.12% (inactive)
85 | O=C(O)c1nn(-c2ccc(Cl)cc2)c2c1C(=O)c1ccccc1C2=O | 42.4% (active)
86 | Cc1ccc(-n2ccc(=O)c(C(=O)O)n2)cc1 | 11.4% (inactive)
87 | COc1ccccc1NC(=O)C1=C(C)NC2=C(C(=O)CCC2)C1c1ccc(C)o1 (stereo unspecified) | 2.07% (inactive)
88 | CCN1/C(=C/C(=S)Nc2ccccc2)Sc2ccccc21 | 11.8% (inactive)
89 | Cc1ccc(CN(Cc2cc3c(C)cc(C)cc3[nH]c2=O)C(=O)NC2CCCCC2)cc1 | 8.55% (inactive)
90 | CNc1ncnc2c1ncn2[C@@H]1O[C@H](CO)[C@H](O)C1O (stereo partly specified) | 13.5% (inactive)
91 | COc1ccccc1C1(NC(=O)c2snnc2C)CCCC1 | 10.4% (inactive)
